Test results: article PMC5913336, “True equilibrium measurement of transcription factor-DNA binding affinities using automated polarization microscopy”

Target: T1, Optix (Drosophila melanogaster, UniProt Q95RW8 139-229)
T1 sequence: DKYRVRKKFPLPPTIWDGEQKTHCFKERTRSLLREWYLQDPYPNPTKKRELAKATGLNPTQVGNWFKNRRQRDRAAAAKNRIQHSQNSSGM
Assay: FP; 33 mM phosphate pH 7.0, 90 mM NaCl, 0.01% Tween 20, 0.1 mM DTT, 0.5% agarose; room temperature
Conditions: tags: N-GST (pGEX-6P-1, kept); dsDNA, one strand shown

Sequence | binding signal | Kd [nM]
AGAGTGGTAGCT | 39.7 Kd / Kd of best base at the position | 
ATAGTGATAGCT | 1.01 Kd / Kd of best base at the position | 
AGATTGATAGCT | 6.38 Kd / Kd of best base at the position | 
AGAGTGATAGAT | 16.1 Kd / Kd of best base at the position | 
CGAGTGATAGCT | 5.01 Kd / Kd of best base at the position | 
AGAGTAATAGCT | 23.7 Kd / Kd of best base at the position | 
AGAGTGACAGCT | 185 Kd / Kd of best base at the position | 
TGAGTGATAGCT | 4.48 Kd / Kd of best base at the position | 
AGAGTGATAGGT | 4.85 Kd / Kd of best base at the position | 
AGAGTGATGGCT | 127 Kd / Kd of best base at the position | 
AGAGAGATAGCT | 9.88 Kd / Kd of best base at the position | 
AGAGTGAGAGCT | 35.9 Kd / Kd of best base at the position | 
AGAGTGATAGCC | 4.04 Kd / Kd of best base at the position | 
AGAGTGATATCT | 3.39 Kd / Kd of best base at the position | 
AGAGGGATAGCT | 8.18 Kd / Kd of best base at the position | 
AGAGTGCTAGCT | 95.1 Kd / Kd of best base at the position | 
AGAGTGATAGTT | 5.68 Kd / Kd of best base at the position | 

Sequence | binding signal | Kd [nM]
AGAGTGATAACT | 12.1 Kd / Kd of best base at the position | 
AGAGTGATCGCT | 9.37 Kd / Kd of best base at the position | 
AGAGTCATAGCT | 51.6 Kd / Kd of best base at the position | 
AGAGTGATAGCT |  | ~5
AGAGTGTTAGCT | 34.8 Kd / Kd of best base at the position | 
AGACTGATAGCT | 1.06 Kd / Kd of best base at the position | 
ACAGTGATAGCT | 3.68 Kd / Kd of best base at the position | 
AGAATGATAGCT | 6.11 Kd / Kd of best base at the position | 
AGCGTGATAGCT | 4.94 Kd / Kd of best base at the position | 
GGAGTGATAGCT | 2.35 Kd / Kd of best base at the position | 
AGAGTGATACCT | 2.57 Kd / Kd of best base at the position | 
AGAGCGATAGCT | 6.46 Kd / Kd of best base at the position | 
AGTGTGATAGCT | 6.5 Kd / Kd of best base at the position | 
AGAGTGATAGCG | 7.84 Kd / Kd of best base at the position | 
AGGGTGATAGCT | 5.49 Kd / Kd of best base at the position | 
AGAGTGAAAGCT | 1670 Kd / Kd of best base at the position | 

Target: D (Drosophila melanogaster, UniProt Q24533 127-229)
Assay: as above
Conditions: tags: N-GST (pGEX-6P-1, kept); dsDNA, one strand shown

Chain of D (Q24533 127-229): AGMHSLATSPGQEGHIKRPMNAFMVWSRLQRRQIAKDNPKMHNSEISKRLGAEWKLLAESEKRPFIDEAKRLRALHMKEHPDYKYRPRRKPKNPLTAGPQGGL

Sequence | binding signal
GACCACTGTTCTTG | 40.3 Kd / Kd of best base at the position
GATCATTGTTCTTG | 2.05 Kd / Kd of best base at the position
GACCATTGTTCGTG | 3.61 Kd / Kd of best base at the position
GACCATCGTTCTTG | 34.5 Kd / Kd of best base at the position
GACCATTGTTCTTC | 1.12 Kd / Kd of best base at the position
GACCAGTGTTCTTG | 33 Kd / Kd of best base at the position
